Several values for one entry are separate records, joined by “and”; a condition that tells them apart may be missing. Equal entries are not always repeated. Records with an inconclusive call do not appear. A number with no mark means an inactive call. Activity calls are given as the source filed them. Unless noted, the call rests on the fitted dose curve; in most records, active means well fitted curve in the direction sought with a large enough effect in the repeat runs; inconclusive means weak or mixed curves; inactive means no such curve, though single readings can be large; an effect the other way counts as inactive or inconclusive.
experiment: qHTS assay for small molecule activators of the heat shock response signaling pathway - cell viability counter screen (AID 743209); details: HSE-bla HeLa viability, CellTiter-Glo luminescence, 5 h; series mostly up to 62.6 µM; activity change, negative = cytotoxicity: at the top concentration; further: nearly all actives have a fitted effect of over 50% in size; further: potency means the concentration at half of the fitted maximal effect
How it was run: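 Counter screen for cytotoxicity in HeLa HSE-bla reporter cells. Treatment was 5 h at 37 C; viability was detected by luminescent ATP assay (CellTiter-Glo) in the same wells as the beta-lactamase read.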
On the % scale 0 is the no-effect control and ±100 the full control effect.

Structure (SMILES) | Potency | activity change, negative = cytotoxicity
CC(C)(C)CC(C)(C)c1ccc(OCCOCC[N+](C)(C)Cc2ccccc2)cc1 | 34.6 µM (active) | –
Oc1cccc2cc3cccc(O)c3c(O)c12 | – | -1.63% [at 81.1 µM]
CC1=NC(C)OC1C (stereo unspecified) | – | -0.226%
CC(C)=CCOc1ccc(/C=C/C(=O)c2ccc(OCC=C(C)C)cc2OCC(=O)O)cc1 | – | -0.267%
CSc1ccc(C(=O)c2[nH]c(=O)[nH]c2C)cc1 | – | -6.86%
CCN(CCC#N)c1ccc(N=Nc2c(Cl)cc([N+](=O)[O-])cc2Cl)cc1 | – | -3.2%
CCCCCCCCCCCCCCCS(=O)(=O)Oc1ccccc1 | – | 2%
On1ccccc1=S | 0.153 µM (active) | –
CO[Si](CCCNc1ccccc1)(OC)OC | – | -4.2%
COC(=O)C1=C(C)NC(C)=C(C(=O)OCC(C)C)C1c1ccccc1[N+](=O)[O-] (stereo unspecified) | inactive | –
Cc1c(C)c2c(c(C)c1OC(=O)CCC(=O)O)CC[C@@](C)(CCC[C@H](C)CCC[C@H](C)CCCC(C)C)O2 | – | -5.36% [at 81.1 µM]
Cc1cc(O)c2ccccc2c1O | 9.44 µM (active) | –
CCCCc1oc2ccc(NS(C)(=O)=O)cc2c1C(=O)c1ccc(OCCCN(CCCC)CCCC)cc1 | 29.8 µM (active) | –
Cc1nc(-c2ccc3c(c2)CCN(CCC2CCC(NC(=O)/C=C/c4ccc(F)cc4)CC2)CC3)no1 (stereo unspecified) | – | 14.3% [at 29.1 µM]
Cc1cccc(CN2CCN(C(c3ccccc3)c3ccc(Cl)cc3)CC2)c1 (stereo unspecified) | – | -12.9%
O=C1Cc2cc(CCN3CCN(c4nsc5ccccc45)CC3)c(Cl)cc2N1 | – | -6.78%
CCCCCCCCCCCCCC[P+](CCCC)(CCCC)CCCC (tested in a mixture with another compound) | 11 µM (active) | –
Cc1cccc(S(=O)(=O)O)c1C | – | -0.749%
CCCCCCCCCCCCCCCC(=O)OC[C@H](O)[C@H]1OC(=O)C(O)=C1O | 49 µM (active) | –
CN(C)[C@@H]1C(=O)C(C(N)=O)=C(O)[C@@]2(O)C(=O)C3=C(O)c4c(O)ccc(Cl)c4[C@@H](O)[C@H]3C[C@@H]12 | – | -0.511%
CC(C)CCCCCCCCCCCCCCC(=O)O | 24.5 µM (active) | –
CNC(=O)c1ccccc1 | – | 0.468%
CCCCN1CCCC[C@H]1C(=O)Nc1c(C)cccc1C | – | -19.3%
O=C(O)c1ccc(Cl)c(Cl)c1 | – | -6.09%
O=C(O)c1cc(O)c2c(c1)C(=O)c1cccc(O)c1C2=O | – | 1.12% [at 81.1 µM]
Clc1ccc2n[nH]nc2c1 | – | 0.256%
OCCCCCCCCCCCCBr | – | -23.4% [at 81.1 µM]

experiment: qHTS assay for small molecule activators of the heat shock response signaling pathway (AID 743210; active means well fitted activation curve with a large enough effect in the signal ratio in the repeat runs, with a control signal flat, not every such curve was filed as active; the % refers to the signal ratio;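 further: HeLa cells with beta-lactamase reporter driven by heat shock elements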); details: HeLa HSE-bla reporter, beta-lactamase ratio, 5 h; series mostly up to 62.6 µM; activation: at the top concentration
How it was run: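 HeLa HSE-bla cells, overnight plating; cpd in DMSO 5 h, 37 C; LiveBLAzer B/G FRET substrate 2.5 h RT; fluorescence intensity read.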

Structure (SMILES) | activation
CC1=NC(C)OC1C (stereo unspecified) | 2.09%
CSc1ccc(C(=O)c2[nH]c(=O)[nH]c2C)cc1 | -0.303%
CO[Si](CCCNc1ccccc1)(OC)OC | 4.23%
Cc1c(C)c2c(c(C)c1OC(=O)CCC(=O)O)CC[C@@](C)(CCC[C@H](C)CCC[C@H](C)CCCC(C)C)O2 | -0.248% [at 81.1 µM]
Cc1cccc(CN2CCN(C(c3ccccc3)c3ccc(Cl)cc3)CC2)c1 (stereo unspecified) | 1.17%
Cc1cccc(S(=O)(=O)O)c1C | -0.0572%
Cc1ccc(-n2nc(C(C)(C)C)cc2NC(=O)Nc2ccc(OCCN3CCOCC3)c3ccccc23)cc1 | -0.22%
CN(C)[C@@H]1C(=O)C(C(N)=O)=C(O)[C@@]2(O)C(=O)C3=C(O)c4c(O)ccc(Cl)c4[C@@H](O)[C@H]3C[C@@H]12 | -1.87%
CNC(=O)c1ccccc1 | -0.0744%
CCCCN1CCCC[C@H]1C(=O)Nc1c(C)cccc1C | 0.204%
O=C(O)c1ccc(Cl)c(Cl)c1 | -0.37%
O=C(O)c1cc(O)c2c(c1)C(=O)c1cccc(O)c1C2=O | 1.3% [at 81.1 µM]

experiment: qHTS assay to identify small molecule agonists of the peroxisome proliferator-activated receptor delta (PPARd) signaling pathway - cell viability counter screen (AID 743211); details: PPARd-bla HEK293H viability, CellTiter-Glo luminescence, 17 h; series mostly up to 62.6 µM; activity change, negative = cytotoxicity: at the top concentration; further: nearly all actives have a fitted effect of over 55% in size; further: potency means the concentration at half of the fitted maximal effect
How it was run: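 PPARd-bla HEK293H cells (3000/well) were pre-incubated 5 h at 37 C, then exposed to compound for 17 h at 37 C. After 2 h with LiveBLAzer substrate, CellTiter-Glo was added to the same wells; luminescence read after 30 min at room temperature.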

Structure (SMILES) | Potency | activity change, negative = cytotoxicity
CC(C)(C)CC(C)(C)c1ccc(OCCOCC[N+](C)(C)Cc2ccccc2)cc1 | 21.9 µM (active) and 21.1 µM (active) | –
Oc1cccc2cc3cccc(O)c3c(O)c12 | – | -8.29% [at 81.1 µM]
CC1=NC(C)OC1C (stereo unspecified) | – | -0.173%
CCCCCCCCCCCCCCCC[N+](C)(C)CCN(Cc1ccc(OC)cc1)c1ncccn1 | 13.3 µM (active) | –
CC(C)=CCOc1ccc(/C=C/C(=O)c2ccc(OCC=C(C)C)cc2OCC(=O)O)cc1 | 29.8 µM (active) | –
CCCCCCCCCCCCCCCS(=O)(=O)Oc1ccccc1 | – | -7.19%
CO[Si](CCCNc1ccccc1)(OC)OC | – | 6.69%
Cc1c(C)c2c(c(C)c1OC(=O)CCC(=O)O)CC[C@@](C)(CCC[C@H](C)CCC[C@H](C)CCCC(C)C)O2 | – | -6.51% [at 81.1 µM]
Cc1cc(O)c2ccccc2c1O | 10.6 µM (active) | –
CCCCc1oc2ccc(NS(C)(=O)=O)cc2c1C(=O)c1ccc(OCCCN(CCCC)CCCC)cc1 | 16.8 µM (active) | –
Cc1nc(-c2ccc3c(c2)CCN(CCC2CCC(NC(=O)/C=C/c4ccc(F)cc4)CC2)CC3)no1 (stereo unspecified) | – | -9.98% [at 29.1 µM]
Cc1cccc(CN2CCN(C(c3ccccc3)c3ccc(Cl)cc3)CC2)c1 (stereo unspecified) | 26.6 µM (active) | –
O=C1Cc2cc(CCN3CCN(c4nsc5ccccc45)CC3)c(Cl)cc2N1 | 29.8 µM (active) | –
CCCCCCCCCCCCCC[P+](CCCC)(CCCC)CCCC (tested in a mixture with another compound) | – | 1.06% [at 81.1 µM]
Cc1cccc(S(=O)(=O)O)c1C | – | 0.11%
CCCCCCCCCCCCCCCC(=O)OC[C@H](O)[C@H]1OC(=O)C(O)=C1O | 49 µM (active) | –
CN(C)[C@@H]1C(=O)C(C(N)=O)=C(O)[C@@]2(O)C(=O)C3=C(O)c4c(O)ccc(Cl)c4[C@@H](O)[C@H]3C[C@@H]12 | – | -13.4%
CNC(=O)c1ccccc1 | – | 6.24%
CCc1cc(Cc2cc(CC)c(N)c(CC)c2)cc(CC)c1N | 54.9 µM (active) | –
O=C(O)c1ccc(Cl)c(Cl)c1 | – | 6.92%
O=C(O)c1cc(O)c2c(c1)C(=O)c1cccc(O)c1C2=O | – | -9.09% [at 81.1 µM]
Clc1ccc2n[nH]nc2c1 | – | -3.28%

— PubChem BioAssay (Tox21)
